# Publication PMC13083723 (Patterns, 2026)
# Hit rate of the full screen: of about 5,400 compounds, about 190 (3.5%) showed an effect of 50% or more. The entries come from a sample that favours strong results as a whole.
# System: Vero-E6
# Assay: primary screen, phospholipidosis by LipidTOX staining; higher = more effect of the substance
# Settings: 10 µM
# Method in brief: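 Drug-induced phospholipidosis detected with HCS LipidTOX Red reagent in Vero-E6 cells. Compounds tested at 10 μM, with amiodarone (10 μM) as positive control and DMSO (0.1 v/v %) as vehicle.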
row,Structure (SMILES),result_ITMP [%]
1,CCC[C@@H]1C[C@@H](C(=O)N[C@H]([C@H]2O[C@H](SC)[C@H](O)[C@@H](O)[C@H]2O)[C@H](C)O)N(C)C1,-3.49
2,OC(CNc1ccccc1)Cn1c2ccc(Br)cc2c2cc(Br)ccc21 (centres unmarked),-2.55
3,S=C(NC1CCCCC1)N1CCC(c2c[nH]cn2)CC1,1.61
4,CC(=O)OCC1=C(C(=O)[O-])N2C(=O)[C@@H](NC(=O)CCCC(N)C(=O)[O-])C2SC1 (some centres unmarked),1.34
5,O=C([O-])C(O)C(O)C(O)C(O)CO (centres unmarked),-6.08
6,COc1ccc2[nH]cc(C3=CCNCC3)c2c1,-0.41
7,COc1ccc2cc1Oc1ccc(cc1)C[C@H]1c3cc(c(OC)cc3CCN1C)Oc1c(OC)c(OC)cc3c1[C@H](C2)N(C)CC3,17.4
8,c1ccc(Oc2nc(NC3CCCCC3)c3nc[nH]c3n2)cc1,-2.48
9,C=CCc1ccccc1OCC(O)CNC(C)C (centres unmarked),12.1
10,C=CCN1CC[C@@]2(C)c3cc(O)ccc3C[C@H]1[C@H]2C,-0.02
11,COc1cc(N)c(Cl)cc1C(=O)OCCCN1CCCCC1,0.68
12,COCCCC/C(=N\OCCN)c1ccc(C(F)(F)F)cc1,48.9
13,CNC(=O)c1ccccc1Nc1nc(Nc2ccc3c(c2OC)CCC[C@H](N2CCN(CCO)CC2)C3)ncc1Cl,139
14,CN(C)CCCN1c2ccccc2Sc2ccccc21,37.7
15,CCCCCN(C)CCC(O)(P(=O)([O-])O)P(=O)(O)O,3.23
16,CC(CN(C)C)CN1c2ccccc2Sc2ccccc21 (centres unmarked) [R4A_0005516_001 / SPE_M58473998],17.1
17,O=C(O)COc1ccc(C(=O)c2cccs2)c(Cl)c1Cl,-7.59
18,CS(=O)(=O)c1ccc(-c2cn3ccccc3n2)cc1,-2.12
19,CCC(C)[C@H]1O[C@]2(C=C[C@@H]1C)C[C@@H]1C[C@@H](C/C=C(\C)[C@@H](OC3C[C@H](OC)C(O[C@H]4C[C@H](OC)[C@@H](O)[C@H](C)O4)[C@H](C)O3)[C@@H](C)/C=C/C=C3\CO[C@@H]4[C@H](O)C(C)=C[C@@H](C(=O)O1)[C@]34O)O2 (some centres unmarked),-3.77
20,NC1=N[C@H]2[C@H](CCCCC(=O)O)SC[C@H]2N1,-5.63
21,CCN(CC)CCCCN1c2ccccc2Oc2ccc(Cl)cc21,69.7
22,CO[C@@]1(NC(=O)C(C(=O)[O-])c2ccc(O)cc2)C(=O)N2C(C(=O)[O-])=C(CSc3nnnn3C)CO[C@@H]21 (some centres unmarked),-4.09
23,CC(C)(C)/[N+]([O-])=C/c1ccc(S(=O)(=O)[O-])cc1S(=O)(=O)[O-],-0.44
24,OCCN1CCN(CCCN2c3ccccc3C=Cc3ccccc32)CC1,50.3
25,CC1(C)CCC[C@]2(C)[C@H]3CC(=O)O[C@]3(C)CC[C@@H]12,1.48

row,Structure (SMILES),result_ITMP [%]
1,C/C=C1/[C@H]2C=C(C)C[C@]1(N)c1ccc(=O)[nH]c1C2,-2.16
2,CC(CN(C)C)CN1c2ccccc2Sc2ccccc21 (centres unmarked) [R4A_0005516_001 / SPE_A49225603],81.1
3,Cc1ccc(C(=O)Nc2ccc(S(=O)(=O)[O-])c3cc(S(=O)(=O)[O-])cc(S(=O)(=O)[O-])c23)cc1NC(=O)c1cccc(NC(=O)Nc2cccc(C(=O)Nc3cc(C(=O)Nc4ccc(S(=O)(=O)[O-])c5cc(S(=O)(=O)[O-])cc(S(=O)(=O)[O-])c45)ccc3C)c2)c1,-3.34
4,CCN(CC)CCOc1ccc(/C(=C(\Cl)c2ccccc2)c2ccccc2)cc1,108
5,CCCC(CCC)C(=O)NCc1ccc2c(cnn2-c2ccccc2OC)c1,0.82
6,COC(=O)C1=C(C)NC(C)=C(C(=O)O[C@H]2CCN(Cc3ccccc3)C2)[C@H]1c1cccc([N+](=O)[O-])c1,21.2
7,C/C(=C\CNc1ncnc2nc[nH]c12)CO,-1.84
8,CNC(=O)c1nn(C)c2c1C(C)(C)Cc1cnc(Nc3ccc(N4CCN(C)CC4)cc3)nc1-2,54.6
9,CN(C)CCOC1=Cc2ccccc2Sc2ccc(Cl)cc21,13.9
10,CCN(CC)CCOc1ccc(Cc2ccccc2)cc1,30.2
11,CC(C)[C@@H](C)/C=C/[C@@H](C)[C@H]1CC[C@H]2C3=CC=C4C[C@@H](O)CC[C@]4(C)[C@H]3CC[C@]12C,-5.48
12,CC[C@H]1[C@@H](O)[C@@H]2[C@H](CC[C@]3(C)[C@@H]([C@H](C)CCC(=O)O)CC[C@@H]23)[C@@]2(C)CC[C@@H](O)C[C@@H]12,-0.78
13,CC(=O)O[C@H]1CC[C@@]2(C)C(=CCC3C2CC[C@]2(C)C(=O)CCC32)C1 (some centres unmarked),0.97
14,Nc1nc2c(c(N3CCNCC3)n1)CCC1=C2[C@@H]2CCCC[C@@H]2O1,70.7
15,C[C@H](NC(=O)CCc1nc2ccccc2c(=O)[nH]1)c1ccccc1 [R4A_0003503_001 / SPE_K24283677],-1.61
16,CCN(CC)CCOc1ccc2c(c1)C(=O)c1cc(OCCN(CC)CC)ccc1-2,57.2
17,CCCCOc1ccc(C(=O)CCN2CCCCC2)cc1,4.72
18,O=C(O)c1cc(O)c2ccccc2n1,3.47
19,CC(=O)c1ccc2c(c1)C(=O)C1(CC1)O2,0.63
20,CCN1CCN(Cc2ccc(Nc3ncc(F)c(-c4cc(F)c5nc(C)n(C(C)C)c5c4)n3)nc2)CC1,76.7
21,CC(COc1ccccc1)N(CCCl)Cc1ccccc1 (centres unmarked),0.48
22,CCCCN(CCCC)CCCOC(=O)c1ccc(N)cc1,4.87
23,COC1C(OC(=O)NC(=O)CCl)CCC2(CO2)C1C1(C)OC1CC=C(C)C (centres unmarked),11.3
24,Cc1cc2nc3c(=O)[nH]c(=O)nc-3n(C[C@@H](O)[C@@H](O)[C@@H](O)COP(=O)([O-])O)c2cc1C,1.6
25,CCc1cccc(CC)c1N=C1NCCN1,-5.43
